Source: PubChem BioAssay AID2081 (NMMLSC, 2009)
Active and inactive are the calls of the source. How the calls were made is not given here.

biological target: Bcl-2-like protein 2 (Homo sapiens) (UniProt Q92843); assay: Bcl-W/Bim complex disruptors – biochemical, multiplexed, bead-based flow cytometry, HTS hits, confirmation (AID 2081); details: Bim-Bcl-W binding displacement; series mostly up to 100 µM
Sequence (Q92843 whole entry, looked up): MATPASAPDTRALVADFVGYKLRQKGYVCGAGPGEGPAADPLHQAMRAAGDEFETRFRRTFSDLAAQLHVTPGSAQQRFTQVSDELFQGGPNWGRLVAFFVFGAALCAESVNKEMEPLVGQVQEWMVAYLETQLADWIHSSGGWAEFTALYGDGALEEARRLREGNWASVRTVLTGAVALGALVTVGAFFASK

outcome, inactive:
CCN(CC)c1ccc(NC(=O)c2ccccc2F)cc1S(=O)(=O)Nc1ccccc1OC
CC(=O)Nc1ccc(-n2cc(-c3ccccc3)[nH]c2=S)cc1
COc1ccccc1-n1c(-c2ccccc2)c[nH]c1=S
COc1ccc(N2C(=O)C(Cl)=C(NC3C(=O)N(c4ccccc4)N(C)C3C)C2=O)cc1 (stereo unspecified)
O=C(Nc1nnc(COc2ccc(Cl)cc2)s1)c1ccco1
Cc1cc(-c2cc(-c3ccc(Cl)cc3)nc(N)c2C#N)co1
Cc1ccc(-c2cc(C(=O)Nc3nccs3)c3ccccc3n2)o1
Cc1ccc(-c2cc(-c3ccc(F)cc3)c(C#N)c(N)n2)o1
Cc1ccc(-c2cc(-c3ccc(C)o3)nc(N)c2C#N)cc1
CCN(CC)c1ccc(NC(=O)c2ccccc2Br)cc1S(=O)(=O)Nc1ccccc1OC
CNC(CC(=O)c1ccc([N+](=O)[O-])cc1)C(Cl)(Cl)Cl (stereo unspecified)
COc1cc(CNc2ccc3[nH]c(=O)[nH]c3c2)cc(Br)c1OCC(=O)NC(C)(C)C
O=C1c2ccccc2C(=O)N1CN(C(=O)COc1ccc(Cl)cc1Cl)c1cccc(F)c1
CCN1C(=O)/C(=C\C=C2/C=CC=CN2CC)SC1=S
CCN(CC)c1ccc(NC(=O)COc2ccccc2C)cc1S(=O)(=O)Nc1ccccc1OC
O=C1C(Cl)=C(N2CCN(c3ccccc3[N+](=O)[O-])CC2)C(=O)c2ccccc21
O=c1c2c(n3nnnc3n1Cc1ccccc1)-c1ccccc1CC21CCCC1
CN(CCO)c1cc(Sc2nc3ccccc3s2)c2nonc2c1[N+](=O)[O-]
O=C1/C(=C\c2ccco2)NC(=S)N1c1ccccc1
CCN(CC)C(=O)COC(=O)c1cc(-c2ccco2)nc2ccccc12
S=c1[nH]cc(-c2ccccc2)n1-c1ccccc1
Cc1ccc(C=NNC(=O)CSc2nnc(-c3ccc(Cl)cc3)n2-c2ccccc2)o1
Cc1ccc(-c2nc3c(c(=O)[nH]c(=O)n3Cc3ccccc3)n2C)o1
O=[N+]([O-])c1c(NCCCO)cc(Sc2nc3ccccc3s2)c2nonc12
COc1ccc(N2C(=O)C(Cl)=C(Oc3cccc(OC)c3)C2=O)cc1
C=CS(=O)(=O)c1sc(Cl)c(N2CCOCC2)c1[N+](=O)[O-]
